From PMC7862700, “An all-to-all approach to the identification of sequence-specific readers for epigenetic DNA modifications on cytosine” come the findings set out here.

Common to all, as to assay: DAPPL (digital affinity profiling via proximity ligation, sequencing); 10 mM Tris-HCl pH 7.5, 50 mM NaCl, 1 mM DTT, 4% glycerol, room temperature, 30 min; GST-TFs on glutathione beads, 16-mer random dsDNA library, 0.1% formaldehyde crosslink after washing; high values mean tight binding
What all share (details): protein: recombinant; tags: N-terminal GST; dsDNA, one strand shown

For one test, the target named is T1, FLI1 (Homo sapiens, UniProt Q01543 1-452).
T1 sequence: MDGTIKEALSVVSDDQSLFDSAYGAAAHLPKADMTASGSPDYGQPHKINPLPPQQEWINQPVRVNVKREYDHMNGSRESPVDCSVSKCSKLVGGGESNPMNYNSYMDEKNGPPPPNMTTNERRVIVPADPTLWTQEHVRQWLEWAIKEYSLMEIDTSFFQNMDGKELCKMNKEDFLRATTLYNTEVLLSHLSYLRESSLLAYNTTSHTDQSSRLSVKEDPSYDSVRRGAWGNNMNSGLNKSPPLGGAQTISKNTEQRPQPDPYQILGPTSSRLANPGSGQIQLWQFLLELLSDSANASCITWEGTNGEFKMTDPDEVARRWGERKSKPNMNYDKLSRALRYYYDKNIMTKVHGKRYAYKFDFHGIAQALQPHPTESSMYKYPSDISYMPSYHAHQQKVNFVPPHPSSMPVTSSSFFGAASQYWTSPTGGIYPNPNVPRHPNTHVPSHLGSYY
In a few lines: (§1)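 Pools of DNA-barcoded human transcription factors, expressed in yeast as GST fusions on glutathione beads and combined with a tag-only sample, were incubated with 200 nmole of a 16-mer random double-stranded DNA library. Incubation took 30 min at room temperature in Tris/NaCl/DTT/glycerol buffer and was followed by washing, 0.1% formaldehyde crosslinking, proximity ligation (BsaI/T4 ligase, 1 h, 37 °C), PCR amplification and sequencing on an Illumina NextSeq500. Binding signal is the ratio of a hexamer's read frequency for a factor to its frequency for the tag-only sample.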

A further test deals with T2, ELK1 (Homo sapiens, UniProt P19419 1-428).
T2 sequence: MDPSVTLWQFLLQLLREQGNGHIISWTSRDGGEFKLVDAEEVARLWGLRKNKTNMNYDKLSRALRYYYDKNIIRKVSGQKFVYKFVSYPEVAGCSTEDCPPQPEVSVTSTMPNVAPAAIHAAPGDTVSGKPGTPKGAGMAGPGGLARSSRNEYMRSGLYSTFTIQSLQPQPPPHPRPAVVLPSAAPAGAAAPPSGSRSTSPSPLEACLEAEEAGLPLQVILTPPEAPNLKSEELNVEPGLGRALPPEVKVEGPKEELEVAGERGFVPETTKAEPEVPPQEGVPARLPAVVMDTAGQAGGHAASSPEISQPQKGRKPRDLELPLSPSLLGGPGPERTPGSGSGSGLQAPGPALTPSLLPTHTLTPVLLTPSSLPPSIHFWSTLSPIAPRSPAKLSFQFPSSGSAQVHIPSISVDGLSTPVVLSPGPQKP
In a few lines: as §1

A further test deals with T3, GABPA (Homo sapiens, UniProt Q06546 1-454).
T3 sequence: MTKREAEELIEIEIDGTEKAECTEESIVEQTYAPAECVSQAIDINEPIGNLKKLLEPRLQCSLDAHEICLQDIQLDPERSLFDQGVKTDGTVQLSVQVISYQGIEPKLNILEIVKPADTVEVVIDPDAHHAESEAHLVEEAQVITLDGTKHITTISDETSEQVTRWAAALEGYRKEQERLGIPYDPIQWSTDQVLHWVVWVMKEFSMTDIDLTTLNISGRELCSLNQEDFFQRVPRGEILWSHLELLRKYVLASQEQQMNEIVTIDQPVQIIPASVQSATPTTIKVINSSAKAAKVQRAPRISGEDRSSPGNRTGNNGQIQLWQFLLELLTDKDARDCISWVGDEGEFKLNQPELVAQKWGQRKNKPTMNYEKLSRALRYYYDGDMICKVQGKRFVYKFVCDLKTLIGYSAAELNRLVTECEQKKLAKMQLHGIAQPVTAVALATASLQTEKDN
The procedure, abridged: as §1

For a further test, the target named is T4, ERG (Homo sapiens, UniProt P11308 1-479).
T4 sequence: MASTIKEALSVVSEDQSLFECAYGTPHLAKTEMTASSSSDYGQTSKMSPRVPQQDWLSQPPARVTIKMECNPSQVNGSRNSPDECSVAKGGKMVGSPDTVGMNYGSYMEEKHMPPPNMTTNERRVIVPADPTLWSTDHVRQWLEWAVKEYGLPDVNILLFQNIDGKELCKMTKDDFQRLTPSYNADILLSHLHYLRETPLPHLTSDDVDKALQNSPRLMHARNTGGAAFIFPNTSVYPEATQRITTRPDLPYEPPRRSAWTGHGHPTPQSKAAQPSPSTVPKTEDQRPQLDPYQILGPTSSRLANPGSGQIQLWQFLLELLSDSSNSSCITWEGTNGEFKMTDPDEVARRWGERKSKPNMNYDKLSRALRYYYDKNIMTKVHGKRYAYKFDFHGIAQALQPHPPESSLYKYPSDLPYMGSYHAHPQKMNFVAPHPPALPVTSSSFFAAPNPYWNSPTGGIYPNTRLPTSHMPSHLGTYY
The procedure, abridged: as §1

The next test concerns the target ELF1 (Homo sapiens, UniProt P32519 1-619). The procedure, abridged: as §1
The target in another test is T5, EHF (Homo sapiens, UniProt Q9NZC4 1-300).
T5 sequence: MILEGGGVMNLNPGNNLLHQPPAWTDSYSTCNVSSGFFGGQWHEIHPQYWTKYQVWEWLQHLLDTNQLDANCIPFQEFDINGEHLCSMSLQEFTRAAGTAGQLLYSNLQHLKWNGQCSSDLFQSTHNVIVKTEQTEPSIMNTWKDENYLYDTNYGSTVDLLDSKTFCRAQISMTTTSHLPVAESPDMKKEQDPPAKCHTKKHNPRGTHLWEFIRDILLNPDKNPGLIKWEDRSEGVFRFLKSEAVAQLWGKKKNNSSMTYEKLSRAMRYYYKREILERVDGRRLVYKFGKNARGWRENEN
In a few lines:
as §1

In a further test the target is SPIB (Homo sapiens, UniProt Q01892 1-262). The procedure, abridged:
as §1

A further test deals with T6, FEV (Homo sapiens, UniProt Q99581 1-238).
T6 sequence: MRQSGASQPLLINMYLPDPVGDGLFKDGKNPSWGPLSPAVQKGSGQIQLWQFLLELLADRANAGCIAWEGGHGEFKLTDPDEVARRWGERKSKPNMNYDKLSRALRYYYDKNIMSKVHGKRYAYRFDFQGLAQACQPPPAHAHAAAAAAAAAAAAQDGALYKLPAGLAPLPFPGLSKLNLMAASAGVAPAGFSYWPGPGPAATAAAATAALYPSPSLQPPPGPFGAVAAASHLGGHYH
The procedure, abridged:
as §1

In the next test the target is ETV5 (Homo sapiens, UniProt P41161 1-510). The procedure, abridged:
as §1

The target in a further test is T7, SPIC (Homo sapiens, UniProt Q8N5J4 1-248).
T7 sequence: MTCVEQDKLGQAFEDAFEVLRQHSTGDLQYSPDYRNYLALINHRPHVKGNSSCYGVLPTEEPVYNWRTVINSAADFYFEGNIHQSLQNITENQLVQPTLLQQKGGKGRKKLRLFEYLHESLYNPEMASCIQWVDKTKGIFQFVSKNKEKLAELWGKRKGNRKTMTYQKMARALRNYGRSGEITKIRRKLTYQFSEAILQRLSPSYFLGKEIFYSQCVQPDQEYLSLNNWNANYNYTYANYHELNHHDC
The procedure, abridged: as §1

For another test, the target named is ELF4 (Homo sapiens, UniProt Q99607 1-663). The procedure, abridged: as §1
ELF4, sequence (Q99607 whole entry): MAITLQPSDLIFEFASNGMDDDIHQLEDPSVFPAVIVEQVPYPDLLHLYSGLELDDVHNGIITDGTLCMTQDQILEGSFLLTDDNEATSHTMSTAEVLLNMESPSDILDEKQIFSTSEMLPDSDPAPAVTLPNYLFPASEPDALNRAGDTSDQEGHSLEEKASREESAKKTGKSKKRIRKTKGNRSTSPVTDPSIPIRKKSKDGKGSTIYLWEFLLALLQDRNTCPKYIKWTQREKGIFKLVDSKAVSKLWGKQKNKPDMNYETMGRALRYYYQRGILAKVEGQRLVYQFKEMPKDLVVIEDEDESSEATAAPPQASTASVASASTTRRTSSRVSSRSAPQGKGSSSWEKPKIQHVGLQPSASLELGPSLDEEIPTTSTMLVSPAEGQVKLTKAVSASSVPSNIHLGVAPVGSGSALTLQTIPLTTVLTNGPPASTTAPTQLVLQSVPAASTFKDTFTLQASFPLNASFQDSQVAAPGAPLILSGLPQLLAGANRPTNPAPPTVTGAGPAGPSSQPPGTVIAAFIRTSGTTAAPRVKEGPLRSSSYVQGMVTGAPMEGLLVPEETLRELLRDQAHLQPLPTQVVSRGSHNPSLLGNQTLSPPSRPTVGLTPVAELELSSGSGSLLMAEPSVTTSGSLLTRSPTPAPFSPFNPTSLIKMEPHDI
In the next test the target is T8, ERF (Homo sapiens, UniProt P50548 1-548).
T8 sequence: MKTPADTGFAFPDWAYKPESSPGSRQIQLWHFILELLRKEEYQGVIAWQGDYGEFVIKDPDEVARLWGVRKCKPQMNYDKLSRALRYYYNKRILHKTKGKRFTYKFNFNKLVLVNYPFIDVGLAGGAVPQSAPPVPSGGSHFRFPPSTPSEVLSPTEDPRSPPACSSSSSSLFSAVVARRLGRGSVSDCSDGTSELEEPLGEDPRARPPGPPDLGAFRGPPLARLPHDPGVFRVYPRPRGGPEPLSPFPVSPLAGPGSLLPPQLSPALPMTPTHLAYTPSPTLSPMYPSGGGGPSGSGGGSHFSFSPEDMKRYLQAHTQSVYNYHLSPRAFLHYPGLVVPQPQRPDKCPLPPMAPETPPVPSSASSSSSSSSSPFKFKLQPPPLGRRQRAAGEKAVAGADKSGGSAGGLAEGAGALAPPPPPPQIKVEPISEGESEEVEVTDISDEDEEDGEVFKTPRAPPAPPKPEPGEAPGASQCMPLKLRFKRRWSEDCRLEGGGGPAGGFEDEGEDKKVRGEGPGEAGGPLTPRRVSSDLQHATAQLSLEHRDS
The procedure, abridged:
as §1

A further test deals with T9, ETV3L (Homo sapiens, UniProt Q6ZN32 1-361).
T9 sequence: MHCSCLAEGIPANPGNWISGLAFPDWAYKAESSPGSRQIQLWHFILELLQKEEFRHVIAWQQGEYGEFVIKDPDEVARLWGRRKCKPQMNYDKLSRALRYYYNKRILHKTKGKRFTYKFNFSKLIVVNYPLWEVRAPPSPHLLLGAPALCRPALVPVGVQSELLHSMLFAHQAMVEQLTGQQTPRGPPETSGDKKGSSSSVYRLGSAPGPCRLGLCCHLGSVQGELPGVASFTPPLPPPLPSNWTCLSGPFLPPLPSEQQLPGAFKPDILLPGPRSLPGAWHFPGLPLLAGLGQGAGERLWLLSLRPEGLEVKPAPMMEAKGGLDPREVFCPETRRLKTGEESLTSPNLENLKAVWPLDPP
In a few lines:
as §1

A further test deals with T10, ETS2 (Homo sapiens, UniProt P15036 1-469).
T10 sequence: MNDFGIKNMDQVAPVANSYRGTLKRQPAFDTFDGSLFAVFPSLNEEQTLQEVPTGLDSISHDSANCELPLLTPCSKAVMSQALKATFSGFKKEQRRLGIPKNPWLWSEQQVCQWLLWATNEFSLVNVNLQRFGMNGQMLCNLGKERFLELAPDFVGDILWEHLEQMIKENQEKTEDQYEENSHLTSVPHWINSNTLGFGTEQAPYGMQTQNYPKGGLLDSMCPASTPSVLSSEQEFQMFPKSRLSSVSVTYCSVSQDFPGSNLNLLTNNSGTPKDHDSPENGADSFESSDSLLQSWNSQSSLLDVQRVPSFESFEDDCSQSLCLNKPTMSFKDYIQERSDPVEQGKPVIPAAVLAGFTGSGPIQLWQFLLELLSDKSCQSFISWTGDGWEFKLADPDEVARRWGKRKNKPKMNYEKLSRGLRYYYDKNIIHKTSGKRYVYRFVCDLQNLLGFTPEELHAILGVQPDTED
In a few lines:
as §1

The target in another test is T11, SPDEF (Homo sapiens, UniProt O95238 1-335).
T11 sequence: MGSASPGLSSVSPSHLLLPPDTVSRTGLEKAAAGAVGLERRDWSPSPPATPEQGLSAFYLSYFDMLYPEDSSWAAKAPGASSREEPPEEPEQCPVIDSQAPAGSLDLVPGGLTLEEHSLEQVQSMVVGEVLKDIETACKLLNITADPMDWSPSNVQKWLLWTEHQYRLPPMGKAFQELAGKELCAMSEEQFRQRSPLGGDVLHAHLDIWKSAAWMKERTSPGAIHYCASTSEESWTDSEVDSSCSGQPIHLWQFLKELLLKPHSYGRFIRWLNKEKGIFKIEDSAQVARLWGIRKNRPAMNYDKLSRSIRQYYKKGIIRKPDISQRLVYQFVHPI
The procedure, abridged: as §1

The next test has as its target T12, ELF5 (Homo sapiens, UniProt Q9UKW6-2 1-255).
T12 sequence: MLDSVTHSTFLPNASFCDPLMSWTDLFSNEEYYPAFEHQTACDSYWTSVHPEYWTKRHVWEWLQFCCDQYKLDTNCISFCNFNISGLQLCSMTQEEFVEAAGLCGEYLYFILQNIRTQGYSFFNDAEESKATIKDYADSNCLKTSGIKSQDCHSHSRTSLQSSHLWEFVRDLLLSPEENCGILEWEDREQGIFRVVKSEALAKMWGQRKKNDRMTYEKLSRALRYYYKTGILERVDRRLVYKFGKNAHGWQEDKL
In a few lines: as §1

A further test addresses T13, ETV3 (Homo sapiens, UniProt P41162-2 1-143).
T13 sequence: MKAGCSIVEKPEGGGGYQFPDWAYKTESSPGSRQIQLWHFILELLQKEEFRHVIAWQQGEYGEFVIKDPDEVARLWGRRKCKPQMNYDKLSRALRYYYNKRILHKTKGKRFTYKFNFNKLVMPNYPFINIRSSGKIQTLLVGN
The procedure, abridged:
as §1

The next test addresses ETV6 (Homo sapiens, UniProt P41212 1-452). In a few lines:
as §1

ELF1, sequence (P32519 whole entry): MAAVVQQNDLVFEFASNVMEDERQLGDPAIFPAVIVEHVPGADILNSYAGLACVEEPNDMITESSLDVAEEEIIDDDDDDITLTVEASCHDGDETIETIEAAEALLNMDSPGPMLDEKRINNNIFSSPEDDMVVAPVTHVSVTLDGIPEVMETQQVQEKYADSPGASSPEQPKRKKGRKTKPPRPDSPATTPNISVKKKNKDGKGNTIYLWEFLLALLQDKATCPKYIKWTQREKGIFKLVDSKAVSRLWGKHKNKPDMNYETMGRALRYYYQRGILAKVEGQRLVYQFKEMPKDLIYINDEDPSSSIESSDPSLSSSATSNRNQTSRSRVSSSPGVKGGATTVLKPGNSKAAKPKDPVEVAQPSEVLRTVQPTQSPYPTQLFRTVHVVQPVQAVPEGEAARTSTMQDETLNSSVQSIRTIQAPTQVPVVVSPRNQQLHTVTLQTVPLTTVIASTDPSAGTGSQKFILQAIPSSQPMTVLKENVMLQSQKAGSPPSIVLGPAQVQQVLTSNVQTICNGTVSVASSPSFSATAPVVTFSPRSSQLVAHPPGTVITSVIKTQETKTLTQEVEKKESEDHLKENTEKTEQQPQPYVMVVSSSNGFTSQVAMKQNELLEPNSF
ETV5, sequence (P41161 whole entry): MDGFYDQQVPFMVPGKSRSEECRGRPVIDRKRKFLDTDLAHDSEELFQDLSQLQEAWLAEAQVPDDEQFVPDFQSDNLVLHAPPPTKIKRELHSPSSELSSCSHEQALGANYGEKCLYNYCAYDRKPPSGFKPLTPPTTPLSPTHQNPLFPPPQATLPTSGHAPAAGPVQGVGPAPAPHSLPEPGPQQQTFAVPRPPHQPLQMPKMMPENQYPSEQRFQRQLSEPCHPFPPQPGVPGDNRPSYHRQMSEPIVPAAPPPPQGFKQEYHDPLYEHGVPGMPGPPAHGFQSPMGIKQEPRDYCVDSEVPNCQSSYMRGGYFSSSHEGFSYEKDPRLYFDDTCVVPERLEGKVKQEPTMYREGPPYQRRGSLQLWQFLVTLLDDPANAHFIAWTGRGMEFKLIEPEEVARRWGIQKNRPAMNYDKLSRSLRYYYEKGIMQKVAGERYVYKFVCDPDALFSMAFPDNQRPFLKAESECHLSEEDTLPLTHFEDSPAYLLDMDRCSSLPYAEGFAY
SPIB, sequence (Q01892 whole entry): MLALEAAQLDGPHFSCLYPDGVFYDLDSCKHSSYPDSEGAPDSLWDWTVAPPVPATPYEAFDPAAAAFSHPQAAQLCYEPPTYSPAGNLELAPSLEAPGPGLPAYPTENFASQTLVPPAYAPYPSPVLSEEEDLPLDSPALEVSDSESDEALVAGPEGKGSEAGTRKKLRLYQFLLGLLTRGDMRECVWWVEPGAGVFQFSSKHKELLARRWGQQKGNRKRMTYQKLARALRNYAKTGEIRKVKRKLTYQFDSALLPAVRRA
ETV6, sequence (P41212 whole entry): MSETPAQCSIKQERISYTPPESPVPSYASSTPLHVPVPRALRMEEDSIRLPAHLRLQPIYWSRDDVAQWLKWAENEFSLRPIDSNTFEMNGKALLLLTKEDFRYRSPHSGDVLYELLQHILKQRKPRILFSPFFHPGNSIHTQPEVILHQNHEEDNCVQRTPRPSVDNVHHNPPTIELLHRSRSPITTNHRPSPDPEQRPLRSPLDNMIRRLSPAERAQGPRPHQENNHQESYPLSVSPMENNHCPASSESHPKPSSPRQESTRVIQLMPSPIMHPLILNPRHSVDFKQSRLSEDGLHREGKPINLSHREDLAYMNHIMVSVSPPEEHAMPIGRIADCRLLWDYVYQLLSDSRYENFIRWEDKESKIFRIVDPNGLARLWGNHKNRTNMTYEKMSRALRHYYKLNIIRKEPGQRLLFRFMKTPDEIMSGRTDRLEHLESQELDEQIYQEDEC

Turning to CCGCTG, the binding signal with FLI1 was 1.13 fold enrichment (6-mer frequency, TF over GST control); with ELK1, 1.03 fold enrichment (6-mer frequency, TF over GST control); in the test with GABPA it was 1.02 fold enrichment (6-mer frequency, TF over GST control); in the test with ERG, 1.05 fold enrichment (6-mer frequency, TF over GST control); in the test with ELF1, 1 fold enrichment (6-mer frequency, TF over GST control); with EHF it was 1.05 fold enrichment (6-mer frequency, TF over GST control). The binding signal with SPIB was 1.07 fold enrichment (6-mer frequency, TF over GST control); with FEV it was 1.11 fold enrichment (6-mer frequency, TF over GST control); in the test with ETV5, 1.06 fold enrichment (6-mer frequency, TF over GST control); in the test with SPIC, 1.08 fold enrichment (6-mer frequency, TF over GST control); with ELF4 it was 1.06 fold enrichment (6-mer frequency, TF over GST control); in the test with ERF, 1.03 fold enrichment (6-mer frequency, TF over GST control). Moreover, the binding signal is 1.04 fold enrichment (6-mer frequency, TF over GST control) with ETV3L; 1.06 fold enrichment (6-mer frequency, TF over GST control) with ETS2; 1.01 fold enrichment (6-mer frequency, TF over GST control) with SPDEF; 1.03 fold enrichment (6-mer frequency, TF over GST control) with ELF5; 1.08 fold enrichment (6-mer frequency, TF over GST control) with ETV3; 1.11 fold enrichment (6-mer frequency, TF over GST control) in the test with ETV6.
